From PubChem BioAssay
PKM2 activator – PKM2 (human) enzyme activation; P14618; purified PKM2, Kinase-Glo ATP luminescence, activation; response scale: 0% is enzyme alone, no compound; Potency, µM (highest dose often 57.5 µM), without a hit: top-dose activation, actives largely listed as activators; 260,000 compounds, 0.34% hits; AID 1631; note: potency is the fitted concentration of half-maximal effect; nearly all actives have a fitted effect of over 55% in size
Target sequence (P14618 whole entry, looked up): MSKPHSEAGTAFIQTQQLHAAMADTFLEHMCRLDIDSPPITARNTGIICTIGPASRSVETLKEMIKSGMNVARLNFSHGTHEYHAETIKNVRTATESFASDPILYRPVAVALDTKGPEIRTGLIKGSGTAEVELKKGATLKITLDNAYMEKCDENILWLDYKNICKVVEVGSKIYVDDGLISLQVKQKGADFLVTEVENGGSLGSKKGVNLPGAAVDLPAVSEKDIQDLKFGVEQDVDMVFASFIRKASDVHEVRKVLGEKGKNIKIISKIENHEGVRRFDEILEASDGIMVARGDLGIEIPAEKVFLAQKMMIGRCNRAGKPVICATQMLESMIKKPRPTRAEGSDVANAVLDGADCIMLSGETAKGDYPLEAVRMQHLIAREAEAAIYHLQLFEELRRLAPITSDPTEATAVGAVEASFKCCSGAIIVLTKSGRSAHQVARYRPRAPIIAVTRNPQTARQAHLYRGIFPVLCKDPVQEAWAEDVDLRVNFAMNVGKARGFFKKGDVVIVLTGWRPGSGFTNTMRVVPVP
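hPK-M2, >95% pure; 0.1 mM ADP / 0.5 mM PEP final; imidazole pH7.2 buffer w/ 7 mM MgCl2, 50 mM KCl; 1 h RT; Kinase-Glo lum. Intermediate enzyme activity for dual inhibitor/activator qHTS.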
CtBP-E1A inh – blocks the CtBP interaction with E1A; AlphaScreen GST-E1A/His-CtBP binding, 1536-well; active compounds read low; activity change, % (concentration not given with the values); 340,000 compounds, 0.49% hits; AID 651724; in the data active = activity change below about -65%; inconclusive = mostly about -30% to -63%
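Steps: dispense buffer (Tris pH 8.0, NaCl 300 mM, TCEP 1 mM, BSA, Tween 20); add 5X protein mix (GST-E1A, His-CtBP, 125 nM each); pin 23 nL compound; 2 h at 37 °C, dark; add 5X beads (50 ug/mL); 1 h; read.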
Gal4-VP16 FLuc – counter-screen for ROR gamma inhibitors: Gal4-VP16 reporter; Drosophila S2 Gal4-VP16 UAS-luciferase, luminescence, 20 h; Potency, µM (series often up to 53.6 µM), without a hit: at the highest dose activity, negative = inhibition, hits mostly inhibitors; 310,000 compounds, 3.5% hits; AID 2546;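 note: Gal4-VP16 expression switched on by copper sulfate through the metallothionein promoter; potency is the fitted concentration of half-maximal effect; nearly all actives have a fitted effect of over 50% in size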
Six1-Eya2 blk – blocks human Six1 binding to Eya2; Q15475+O00167; AlphaScreen GST-Six1/His-Eya2 binding, biochemical; active compounds read low; activity change, % (concentration not given with the values); 360,000 compounds, 0.56% hits; AID 651725; in the data active = activity change below about -65%; inconclusive = mostly about -30% to -63%
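GST-Six1 + His-Eya2 (5X stock: 250/500 nM); Tris pH 8.0, 300 mM NaCl, 0.05% BSA, 0.02% Tween 20; GSH donor/Ni acceptor beads; 1 h 37 °C dark; AlphaScreen readout.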
RORgamma inh – inhibitors of mouse ROR gamma transcriptional activity. 310,000 compounds, 5.4% hits. AID 2551. Drosophila S2 Gal4-RORgamma UAS-luciferase reporter, 20 h. Potency, µM (highest dose often 53.6 µM), inactives show at the top dose activity change, negative = inhibition, usual class: inhibitors. P51450; note: potency is the fitted concentration of half-maximal effect; nearly all actives have a fitted effect of over 60% in size
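Stably transfected Drosophila Schneider cells are the test system, with ROR gamma fused to Gal4 and luciferase under UAS control; luminescence is read after 20 hr of 700 uM copper sulfate induction at ambient temperature.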
Numbers without * were called inactive; ? = inconclusive; . = no result shown; [ ] = remark or other dose. In the library only some 5.6% were active in any assay of this set; here they are far more common. Unless noted, calls come from the whole dose curve; as a rule, active = well fitted curve in the direction sought with a large enough effect; inconclusive = small, poorly fitted or top-dose-only effect, or another doubt; inactive = no such curve, though single readings can be large; an effect the other way counts as inactive or inconclusive. % is set by controls: 0 for no effect and ±100 for the full control effect.

SMILES	PKM2 activator	CtBP-E1A inh	Gal4-VP16 FLuc	Six1-Eya2 blk	RORgamma inh
S=C1NCN(C2CCCCC2)CN1Cc1ccccc1	-1.3%	-14.6	3.55µM*	-4.2	1.78µM*
C=CCn1c(C)cc(C(=O)CSc2nnc3n(CCC)c(=O)c4ccccc4n23)c1C	.	2.0	.	8.9	.
O=C(C#Cc1ccccc1)c1cccc([N+](=O)[O-])c1	7.9%	8.0	6.31µM*	-7.4	5.62µM*
O=C(CCNS(=O)(=O)c1ccc2nsnc2c1)N1CCN(c2ccncc2)CC1	.	-3.9	.	2.8	.
O=C(Cn1cc(Cl)c([N+](=O)[O-])n1)NCCC1=CCCCC1	.	4.1	4.5%	0.9	14.6%
Cc1ccccc1-c1ccc2ncnc(N(C)Cc3ccco3)c2c1	.	.	-3.9%	.	-4.4%
CC(=O)OCCCN1c2ccccc2Nc2nnc(-c3ccccc3)cc21	-0.6%	-1.5	?	1.0	11.2µM*
N=c1c(S(=O)(=O)c2ccc(Cl)cc2)cc2c(=O)n3ccccc3nc2n1C1CCCC1	-7.2%	12.0	-0.5%	4.5	12.0%
S=c1[nH]nc(-c2ccc3ccccc3n2)n1-c1cc(Cl)cc(Cl)c1	1.9%	-30.0	2.24µM*	-12.9	0.794µM*
COc1ccc(-c2nc3cnc(N4CCN(C)CC4)nc3n(-c3ccc(OC)cc3)c2=O)cc1	.	.	-5.1%	.	-38.3%
CCOC(=O)N1CCN(C(=O)CSCC(=O)Nc2nc(-c3ccc(-c4ccccc4)cc3)cs2)CC1	11.2%	2.5	6.31µM*	-6.8	?
CC=O	.	.	8.3%	.	-4.9%
CC(=O)OC1CC[C@]2(C)C(CC(OC(C)=O)[C@@]3(C)C4=CC(=O)OC(c5ccoc5)[C@]4(C)CCC23)C1(C)C (stereo partly specified)	.	.	-0.6%	.	12.6µM*
Nc1nc(Cl)nc2c1ncn2[C@@H]1O[C@H](CO)[C@H](O)C1F (stereo partly specified)	.	.	?	.	-11.0%[10 µM]
S=c1[nH]nc(-c2ccccc2Cl)n1Cc1ccccc1	7.0%	-0.8	?	-1.9	2.82µM*
C/C(=N/NC(=O)c1cccc(C)c1)c1c(O)cc(C)oc1=O	2.1%	-2.6	3.55µM*	9.0	?
CCc1cccc(CC)c1NC(=O)CN1CCc2cc(OC)c(OC)cc2C1	.	.	?	.	39.6%
Cc1ccc(S(=O)(=O)Oc2ccc(C)cc2/C=N/N=C2\NC(=O)C(C)S2)cc1 (stereo unspecified)	26.8%	-0.4	10µM*	-4.3	12.6µM*
CC1CCc2c(C(=O)Nc3nccs3)csc2C1 (stereo unspecified)	-2.4%	-4.8	8.91µM*	-7.3	3.55µM*
COc1ccc(C(=O)Nc2ccc(NC(=O)c3ccccn3)cn2)cc1	-1.0%	-3.4	7.7%	-27.4	4.4%
COc1ccc(-n2ccc(=O)c3c2CCCC3=O)cc1	28.2µM*	-1.3	2.7%	6.6	-13.0%[10 µM]
COc1ccc(OCCn2cc(/C=N/NC(=O)c3ccncc3)c3ccccc32)cc1	-3.8%	-12.7	8.91µM*	0.0	5.01µM*
CN1CCN(C(=S)NC(=O)c2ccc(Br)cc2)CC1	-6.0%	3.8	1.12µM*	1.3	0.891µM*
COc1ccc(CNC(=O)C/C(C)=N/NC(=O)c2cc(OC)cc(OC)c2)cc1	.	.	-6.6%	.	-12.1%
CC(Oc1cccc(Cl)c1)C(=O)Nc1ccncc1 (stereo unspecified)	-5.8%	.	12.6µM*	0.6	?
SMILES	PKM2 activator	CtBP-E1A inh	Gal4-VP16 FLuc	Six1-Eya2 blk	RORgamma inh
Cc1cccc2sc(NC(=O)CNS(=O)(=O)c3ccc(Br)s3)nc12	-3.3%	-1.8	-26.5%	-1.6	11.2µM*
CCOC(=O)c1ccccc1NC(=O)c1cn(CC)c2nc(C)ccc2c1=O	-0.3%	-4.0	?	5.4	11.2µM*
COc1cc(/C=N/NC(=O)c2ccc3c(c2)OCCO3)cc(Cl)c1O	.	.	-9.2%	1.4	-31.3%
COc1cc2[nH]c(=S)nc(NCC3CCCO3)c2cc1OC (stereo unspecified)	-15.4%	-86.9*	10.8%	-90.0*	-22.1%
Cc1ccc(C(=O)C=CC=Cc2ccccc2)cc1	.	0.0	.	3.7	.
COCCCn1c(N)c(-c2nc3ccccc3n2C)c2nc3ccccc3nc21	-3.3%	?	7.08µM*	?	3.98µM*
CCOc1ccc(N(CC(=O)Nc2ccccc2Cl)S(C)(=O)=O)cc1	0.7%	.	6.6%	-0.1	2.8%
Oc1ccccc1N=Nc1nc(-c2ccccc2)c(-c2ccccc2)[nH]1	-4.3%	?	3.98µM*	-66.6*	3.98µM*
O=c1cc(-c2cccc(-c3ccc(C(F)(F)F)cc3)c2)c2cc3c(cc2o1)OCO3	.	.	-5.6%	.	-16.9%
Cn1ccnc1SCC(=O)Nc1ccc(Cl)cn1	9.7%	3.9	9.7%	5.4	0.3%
COc1ccc(C(=O)COC(=O)CN2C(=O)c3ccccc3C2=O)c(OC)c1	-6.6%	-3.5	0.9%	8.3	1.5%
CC(C)=CC(=O)Nc1ccc2c(c1)OCO2	-26.2%	-22.8	?	3.2	11.2µM*
O=C(NN=C(c1ccccc1)c1ccccn1)c1ccccc1	.	6.4	.	-68.2*	.
CC(C)COn1c(=S)[nH]c2ccccc2c1=O	-1.8%	1.5	10µM*	-1.1	2.24µM*
O=C(O)c1cccc(NC(=S)NC(=O)c2ccc(-c3ccccc3)cc2)c1	1.8%	2.0	-20.6%	0.7	8.2%
COCCn1c(C)cc(C(=O)CSc2nnc3ccccn23)c1C	-14.1%	2.8	?	13.0	3.16µM*
CCN(CC)CCCn1c(=S)[nH]c2ncccc2c1=O	-4.4%	-19.3	-3.1%	-7.9	-7.2%
N#CCCn1nc(-c2ccccc2)c2ccccc2c1=O	-3.2%	-0.6	-5.9%	2.9	10.1%
COC(=O)c1ccc(CN2C(=O)C3CCCCC3C2=O)o1 (stereo unspecified)	-9.3%	10.0	4.47µM*	-1.4	2.82µM*
C/C(=N\NC(=O)c1ccc(Br)cc1)c1cccc(NC(=O)c2cccnc2)c1	-5.2%	-0.3	1.1%[10 µM]	0.0	17.8µM*
Cc1c(Nc2cc(Cl)c3nonc3c2[N+](=O)[O-])c(=O)n(-c2ccccc2)n1C	9.8%	.	3.98µM*	-88.5*	3.98µM*
CCOC(=O)Cc1c(C)nc2c(-c3ccccc3)c(C)[nH]n2c1=O	-11.6%	-2.2	1.5%	-7.8	33.8%
O=c1cc[nH]c2c1ccc1c(=O)cc[nH]c12	.	-85.8*	0.2%	-75.2*	17.3%
